Screening results (PubChem BioAssay)
Hits are enriched below; roughly 1.9% of the tested compounds scored in any of these assays.
ATG4B inh – ATG4B (human) cysteine protease inhibition; Q9Y4P1; inhibition, % at 8.33 µM; 340,000 compounds, 0.51% hits; ATG4B cleavage of LC3-PLA2, NBD-HPC fluorescence, 1 h; in the data active = inhibition above about 40%
Target sequence (Q9Y4P1 whole entry, looked up): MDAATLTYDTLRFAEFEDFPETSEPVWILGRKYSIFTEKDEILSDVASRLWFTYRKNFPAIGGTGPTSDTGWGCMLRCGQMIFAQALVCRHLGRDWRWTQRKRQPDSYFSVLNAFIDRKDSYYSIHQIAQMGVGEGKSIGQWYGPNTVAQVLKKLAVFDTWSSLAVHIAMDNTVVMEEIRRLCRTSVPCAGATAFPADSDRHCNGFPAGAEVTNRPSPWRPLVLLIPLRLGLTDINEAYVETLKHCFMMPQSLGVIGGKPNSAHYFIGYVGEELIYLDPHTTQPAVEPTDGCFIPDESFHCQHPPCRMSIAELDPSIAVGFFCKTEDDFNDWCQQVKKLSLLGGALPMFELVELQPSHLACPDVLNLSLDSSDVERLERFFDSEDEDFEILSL
PP5 primary – inhibitors of human protein phosphatase 5 (PP5). P53041. purified PP5c, OMFP substrate fluorescence. inhibition, % at 6.7 µM. 320,000 compounds, 0.18% hits;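 active = inhibition above the campaign's mean inhibition across all tested compounds plus 3 SD, cut at about 9.5% in these data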;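 note: 0% = DMSO only and 100% = 100 µM cantharidin control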
PP1 inh – PP1-alpha (human) inhibition in PP5 counter-screen. inhibition, % at 6.7 µM. P62136. 320,000 compounds, 0.9% hits. purified PP1alpha, OMFP fluorescence;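 active = inhibition above the mean inhibition of all tested compounds plus 3 SD, computed separately for each screening campaign, cut at about 15% in these data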
H9c2 protect – protects H9c2 cardiomyocytes from peroxide injury; H2O2 injury protection, ATPLite, 2 h; 360,000 compounds, 0.63% hits; protection from H2O2 cell death, % at 20 µM;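 active = compounds giving at least 50% protection of heart cells from peroxide-induced death in the single-dose screen, raw or plate-pattern-corrected value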;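 note: 0% = DMSO wells with peroxide and 100% = DMSO wells without peroxide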
PP1 confirm – human PP1 phosphatase inhibition, confirmation; shares compounds with PP1 inh; inhibition, % at 6.7 µM; purified PP1alpha, OMFP substrate fluorescence; AID 2358; 1,900 compounds, 52% hits;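 active = mean PP1 inhibition above a set limit taken from the earlier primary screen, cut at about 15% in these data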
PP5 inh counter – PP5 phosphatase inhibition, counter-screen for PP1 inhibitors | shares compounds with PP1 inh | purified PP5c, OMFP fluorescence | inhibition, % at 6.7 µM | 1,900 compounds, 4% hits | AID 2360;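 active = mean PP5 inhibition over triplicate wells above about 9.5% taken from the earlier PP1 screen, limit read from the data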
Active calls of the source: *; nt = not tested or not shown.

SMILES	ATG4B inh	PP5 primary	PP1 inh	H9c2 protect	PP1 confirm	PP5 inh counter
COc1ccc(-n2nc3c(c2NC(=O)CCl)CSC3)cc1	-6	-1	-4	-4	nt	nt
COc1ccc(N=Nc2ccc(O)c3ncccc23)cc1	2	2	27*	22	26*	-2
O=C(Cc1ccc(S(=O)(=O)N2CCOCC2)s1)N1CCN(S(=O)(=O)c2cccc(Cl)c2)CC1	-6	0	-5	-3	nt	nt
Cc1c(NC(=O)c2ccccc2NC(=O)c2ccccc2)cccc1C(=O)O	3	2	3	0	nt	nt
O=C(O)c1cc(-c2ccc(N3CCOCC3)cc2)nn1-c1ccc(F)cc1F	-2	2	24*	2	27*	-3
COc1ccc(N(CC(=O)NC(C)(C)C)C(=O)CCC(=O)Nc2nccs2)c(OC)c1	2	3	-3	-3	nt	nt
COc1ccccc1N1CCN(C(=O)CSc2nnc(C)n2C2CC2)CC1	-4	nt	nt	-5	nt	nt
c1ccc(N2CCN(c3nc(-c4ccccn4)nc4ccccc34)CC2)cc1	20	2	64*	22	46*	0
O=C(COc1ccccc1)NC1CCN(Cc2ccccc2)CC1	5	0	-1	-1	nt	nt
CSCCC(NC(=O)COc1ccccc1)C(=O)OCCOc1ccc(C)cc1 (centres undefined)	5	2	1	-1	nt	nt
COc1ccc(CCC(=O)NC2CCC(C)CC2)cc1 (centres undefined)	4	4	-4	1	nt	nt
Cc1ccc(C(=O)NC(=S)N2CCN(c3ccc([N+](=O)[O-])cc3)CC2)cc1	2	3	2	0	nt	nt
CCOc1ccc(C2NC(=O)Cc3cc(OC)c(OC)cc32)cc1 (centres undefined)	3	-1	24*	-2	-2	1
CN1CCN(C(c2ccc(C(F)(F)F)cc2)c2cc(Cl)c3cccnc3c2O)CC1 (centres undefined)	nt	5	21*	nt	2	-3
O=C(N/N=C/c1cc(Br)ccc1O)c1ccncc1	-7	3	-2	30	nt	nt
COC(=O)N/N=C/c1cn(Cc2ccccc2Cl)c2ccccc12	35	6	4	-1	nt	nt
O=C(/C=C/c1c(F)cccc1Cl)NCc1ccc2c(c1)OCO2	6	1	0	-4	nt	nt
COc1ccc(OC)c(NC(=O)CN(Cc2ccc(F)cc2)C2CCCCC2)c1	5	2	-4	-26	nt	nt
CCC1CCCCN1S(=O)(=O)c1ccc(C(=O)Nc2nnc(-c3cccs3)o2)cc1 (centres undefined)	-5	3	41*	75*	33*	2
Nc1c(C(=O)c2ccc(Br)cc2)oc2ccccc12	6	3	18*	-3	-4	-3
Cc1cccc(C)c1NC(=O)C(c1ccccc1OC(F)(F)F)N1CCN(c2ccc(F)cc2)CC1 (centres undefined)	nt	nt	nt	-2	nt	nt
NNC(=O)Cn1c(SCc2ccccc2)nc2ccccc21	-4	0	18*	-1	-1	0
CCN(CC)CCOC(=O)c1ccc(N/C=C(/C#N)c2nc(-c3cccc(OC)c3)cs2)cc1	-6	1	54*	1	9	-2
O=C(C1=C[C@@H]2[C@H]3C(=O)N(c4cccc(Cl)c4)C(=O)[C@H]3[C@@H](C(=O)c3ccc(Cl)cc3)N2C=C1)c1ccccc1	21	2	6	2	nt	nt
Cc1ccc(Nc2c(-c3ccccn3)nc3cccc(C)n23)cc1	7	4	40*	-2	50*	4
SMILES	ATG4B inh	PP5 primary	PP1 inh	H9c2 protect	PP1 confirm	PP5 inh counter
Cc1ccccc1CNCCCSc1ncccn1	-7	1	0	4	nt	nt
CCC1=NN=C(c2ccc(F)cc2)C(c2c[nH]c3ccccc23)N1O (centres undefined)	-9	3	22*	6	-4	-2
CCc1noc(C)c1C(=O)OCC(=O)NCc1ccccc1OC	10	1	-2	12	nt	nt
C#CCOCCOCCOCCNc1nc(N2CCN(C(=O)C(Cc3ccc(O)cc3)n3cc(C(N)C(C)CC)nn3)CC2)nc(N2CCN(C(=O)C(Cc3ccc(O)cc3)n3cc(C(N)C(C)CC)nn3)CC2)n1 (centres undefined)	-3	0	3	-1	nt	nt
COc1ccc(C2C(C(C)=O)=C(O)C(=O)N2c2ccc(Br)cc2)cc1 (centres undefined)	-2	3	18*	-6	17*	-3
O=C(O)c1ccccc1C(=O)N(Cc1ccccc1)Cc1ccccc1	2	-1	-4	-3	nt	nt
COc1ccc(COC(=O)CN2C(=O)NC3(CC(C)CC(C)(C)C3)C2=O)cc1F (centres undefined)	3	nt	nt	2	nt	nt
CCCCn1c(SCC(=O)NNC(=O)c2ccccc2)n[nH]c1=O	-1	nt	nt	0	nt	nt
COc1ccc(C(=O)Nc2cccc(/C(C)=N\NC(=O)c3ccoc3C)c2)cc1OC	-15	nt	nt	19	nt	nt
CCOCCCn1c(=NC(=O)c2cccnc2)c(C(=O)OCC)cc2c(=O)n3ccccc3nc21	-6	1	0	34	nt	nt
CCc1nc(N(CC)CC)c2oc3ccccc3c2n1	35	2	-1	10	nt	nt
O=C(NCCCc1ccccc1)c1cccc(NC(=O)C2CCCC2)c1	-5	nt	nt	-2	nt	nt
C[C@@H]1CN([C@@H](C)CO)C(=O)CCCn2nncc2CO[C@H]1CN(C)S(=O)(=O)c1ccc(C#N)cc1	nt	nt	nt	-8	nt	nt
COc1ccc(NC(=O)C2CCCN(S(=O)(=O)c3ccccc3)C2)c(OC)c1 (centres undefined)	-4	-1	0	-1	nt	nt
CC(=O)C1=C(O)C(=O)N(c2ccc(Br)cc2)C1c1ccc(Cl)cc1 (centres undefined)	4	-2	28*	-5	21*	-1
CCCC(=O)NC(c1ccc(C(C)C)cc1)c1ccc2cccnc2c1O (centres undefined)	5	-2	26*	37	23*	-1
C=CCOc1ccc(/C=C2\SC(=S)N(NS(=O)(=O)c3ccc(C)cc3)C2=O)cc1	33	2	25*	-4	17*	-1
Cc1ccc(S(=O)(=O)CCC(=O)Nc2nc(-c3ccccn3)cs2)cc1	-59	2	27*	20	40*	2
O=c1[nH]c(NCCO)nc2c1C1(CCCCC1)Cc1ccccc1-2	-6	1	19*	-4	2	0
CCOc1ccc2nc3cc(NCc4ccc(OC)cc4)ccc3c(N)c2c1	8	15*	65*	-22	16*	38*
COc1cccc(-c2nn(C)c3sc(C(=O)Nc4ccc5c(c4)OCCO5)cc23)c1	-25	1	-3	30	nt	nt
CCN(CC)CCOC(=O)c1ccc(N/C=C(/C#N)c2nc(-c3ccc(OC)c(OC)c3)cs2)cc1	-23	2	66*	17	35*	-1
